The record followed here is PubChem BioAssay (NCI).

Assay [1] can be described thus: NCI Yeast Anticancer Drug Screen. Data for the rad50 strain (AID 155).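 Note: 0% = growth of vehicle-only cultures of the same strain.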 The settings on record: S. cerevisiae rad50 strain growth inhibition; at 50.0 µM; active compounds read high. Summed up:
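Inhibition values express reduced yeast growth in compound-treated cultures relative to vehicle-treated controls.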

The nature of assay [2]: NCI Yeast Anticancer Drug Screen. Data for the mec2-1 strain (AID 157). The settings on record: S. cerevisiae mec2-1 strain, at 50.0 µM, active compounds read high. A digest of the protocol: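 Test agents were screened against the mec2-1 yeast strain, with defined DNA repair or cell cycle alteration. Growth was scored as inhibition against vehicle-only controls.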
Assay [3] can be described thus: NCI Yeast Anticancer Drug Screen. Data for the sgs1 mgt1 strain (AID 161).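 Note: 0% = growth of cultures given vehicle only.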 The settings on record: S. cerevisiae sgs1 mgt1 strain, at 50.0 µM, active compounds read high. A digest of the protocol: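 Inhibition of yeast growth, normalised to vehicle-treated controls, is reported for a strain bearing genetic alterations in DNA damage repair.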
Assay [4] in a line: NCI Yeast Anticancer Drug Screen. Data for the cln2 rad14 strain (AID 165).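 Note: 0% = growth equal to vehicle treated cultures.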 The settings on record: S. cerevisiae cln2 rad14 strain, at 50.0 µM, active compounds read high. A digest of the protocol:
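Growth of compound-exposed yeast (cln2 rad14 genotype) measured and expressed as inhibition relative to vehicle.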

Assay [5] can be described thus: NCI Yeast Anticancer Drug Screen. Data for the bub3 strain (AID 167). The settings on record: S. cerevisiae bub3 mutant strain, at 50.0 µM, active compounds read high. A digest of the protocol:
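Steps: expose the mutant yeast strain to compound; grow alongside vehicle-treated cultures; measure growth; express inhibition against the vehicle cultures.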

Assay [6] can be described thus: NCI Yeast Anticancer Drug Screen. Data for the mlh1 rad18 strain (AID 175). The settings on record: S. cerevisiae mlh1 rad18 strain growth inhibition; at 50.0 µM; active compounds read high. A digest of the protocol:
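In this whole-cell yeast screen, a strain with altered DNA damage repair is challenged with compound, and its growth is measured against matched vehicle-treated controls.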

The panel holds about 79,000 compounds, 15% with a hit somewhere; the sample as a whole holds those more often. A number with no mark means an inactive call. Calls of active or inactive are those of the source. Cut-off read from the data, not from the text of the source: active = growth inhibition above about 70%; inactive = the rest.

Regarding `O=C(CS(=O)(=O)O)Nc1ccccc1`, the growth inhibition was 36.8% in assay [1]; 11.9% in assay [2]; 27.9% in assay [3]; 14.7% in assay [4]; 17.1% in assay [5]; 22.2% in assay [6].
For the compound `COC(=O)C1C2CCCN2OC1(C)CO` (stereo not given), the growth inhibition in assay [1] was -2.6%; in assay [2], 12.5%; in assay [3], 12.4%; in assay [4], 2.45%; in assay [5], 12.9%; in assay [6] it was 2.1%.
Consider `CNC1(c2ccccc2)CC1`, for which the growth inhibition in assay [1] was 24.9%; in assay [2], -12.2%; in assay [3] it was 0.95%; in assay [4] it was -60.9%; in assay [5], 15.2%; in assay [6], -7.05%.
`CN(Cc1cnc2nc(N)nc(N)c2n1)c1ccc(C(=O)NC(CCC(=O)NCC(P(=O)(O)O)P(=O)(O)O)C(=O)O)cc1` (stereo not given): the growth inhibition in assay [1] is -12.6%; in assay [2], -28.2%; in assay [3], -28.9%; in assay [4], -28.1%; in assay [5], -15.8%; in assay [6], -20.1%.
With `C[C@]12CC[C@H]3[C@@H](CCC4=CC(=O)CC[C@@]43C)[C@@H]1CC[C@@H]2OC(=O)c1cccc2c(=O)c3ccccc3[nH]c12`, the growth inhibition in assay [1] is 30.6%; in assay [2], 73% (active); in assay [3] it was 82.1% (active); in assay [4], 34.2%; in assay [5], 71.2% (active); in assay [6] it was 4.1%.
Take `CN(C)c1ccc(-c2ccc(N(C)C)cc2)cc1`: the growth inhibition in assay [1] is -10.6%; in assay [2], 7.3%; in assay [3] it was 5.45%; in assay [4], 17.6%; in assay [5] it was 3.2%; in assay [6], -2.6%.
With `CC(C)(C)c1ccc(OP(=O)(Oc2ccccc2)Oc2ccccc2)cc1`, the growth inhibition in assay [1] was 15.9%; in assay [2], 0.05%; in assay [3] it was -8.15%; in assay [4], -30.9%; in assay [5], 24.1%; in assay [6] it was 33.9%.
Turning to `CN(C)CCC(C)(C#N)c1ccccc1` (stereo not given), the growth inhibition in assay [1] was 8.9%; in assay [2] it was 5.7%; in assay [3], -4.8%; in assay [4], -7.05%; in assay [5] it was 13.9%; in assay [6] it was 21.1%.
Take `CC(=O)NC(ON1C(=O)COc2ccccc21)C(Cl)(Cl)Cl` (stereo not given): the growth inhibition in assay [1] was 27.6%; in assay [2], -16.8%; in assay [3], -13.2%; in assay [4] it was 10.2%; in assay [5] it was 26.6%; in assay [6], 7.95%.
With `Cc1csc(N/C(=N/[N+](=O)[O-])N(C)C)n1`, the growth inhibition in assay [1] is -35.5%; in assay [2], 0.65%; in assay [3], -9.15%; in assay [4] it was -10.8%; in assay [5], 2.1%; in assay [6] it was -3.7%.
As for `O=C1CC2(CCNCC2)C(=O)N1N1CCOCC1`, the growth inhibition was 19.6% in assay [1]; -0.15% in assay [2]; 5.4% in assay [3]; 7.55% in assay [4]; 2.6% in assay [5]; 6% in assay [6].
As to `CCN(CCCl)c1cc(C(N)=O)c([N+](=O)[O-])cc1[N+](=O)[O-]`, the growth inhibition was -1.25% in assay [1]; -8.7% in assay [2]; 9% in assay [3]; 3.8% in assay [4]; 5.25% in assay [5]; -19.6% in assay [6].
For the compound `COc1cc(C(CN)N(C)C)cc(OC)c1OC` (stereo not given), the growth inhibition in assay [1] was -42.6%; in assay [2], -48.7%; in assay [3] it was -14.9%; in assay [4], 14.4%; in assay [5], -0.9%; in assay [6] it was -8.65%.
Consider `OC1=C2CCCCCC2=[N+]2CCCCC2C1` (stereo not given), for which the growth inhibition in assay [1] was 19.1%; in assay [2], 33.6%; in assay [3] it was 52.5%; in assay [4] it was -1.6%; in assay [5], 32.2%; in assay [6] it was 70.8% (active).
On to `CCCCCCCCCCCCCCC(=O)[O][Hg][c]1ccccc1`, for which the growth inhibition in assay [1] is 99.2% (active); in assay [2], 98.9% (active); in assay [3], 99.5% (active); in assay [4], 99% (active); in assay [5], 99.2% (active); in assay [6], 99.1% (active).
`COc1ccc(C(=O)Cc2c(C(=O)c3ccccc3)c3ccccc3n2C(=O)c2ccccc2)cc1`: the growth inhibition was -2.45% in assay [1]; -18.5% in assay [2]; -9.5% in assay [3]; -57.6% in assay [4]; -23.4% in assay [5]; 5.75% in assay [6].
With `CCOC(=O)C1=C(OC(OCC)C(CC)[Se]c2ccccc2)CCC1` (stereo not given), the growth inhibition was 50.4% in assay [1]; 10.6% in assay [2]; 40% in assay [3]; 22.4% in assay [4]; 22.7% in assay [5]; 39.9% in assay [6].
Consider `CCOP(=O)(OCC)C(N)Cc1ccc(OC)c(OC)c1` (stereo not given), for which the growth inhibition in assay [1] was -3.85%; in assay [2] it was -4%; in assay [3] it was 2.35%; in assay [4], 19.9%; in assay [5], 13%; in assay [6], -16.6%.
`Cc1ccc(S(=O)(=O)NNP(Br)(c2ccccc2)(c2ccccc2)c2ccccc2)cc1`: the growth inhibition in assay [1] is 26.3%; in assay [2], -1.1%; in assay [3], 5.7%; in assay [4], -0.75%; in assay [5] it was 5.35%; in assay [6], 12.4%.
In the case of `Cc1cc(Cl)ccc1OC(C)C(=O)O` (stereo not given), the growth inhibition is -2.05% in assay [1]; -15.2% in assay [2]; 0% in assay [3]; 15.3% in assay [4]; -12.7% in assay [5]; -7.55% in assay [6].
